Compounds without any hit were thinned out: in the full panel of roughly 79,000, 15% have a hit. Active and inactive are the calls of the source. Cut-off read from the data, not from the text of the source: active = growth inhibition above about 70%; inactive = the rest.
Tests used:
[1] = NCI Yeast Anticancer Drug Screen. Data for the rad52 strain (AID 147);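 note: 0% = growth of vehicle-treated control cultures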; conditions: S. cerevisiae rad52 mutant growth inhibition, stronger effect = higher value
Method in brief: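 DNA repair-defective yeast; compound exposure; growth scored against vehicle controls.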

[2] = NCI Yeast Anticancer Drug Screen. Data for the wt1 strain (AID 149);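 note: 0% = growth of vehicle-treated wt1 cultures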; conditions: S. cerevisiae wt1 strain (SPY 50644) growth inhibition, stronger effect = higher value
Method in brief: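 The wt1 strain was treated with compounds, and growth was compared with vehicle-treated cultures to give inhibition.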

[3] = NCI Yeast Anticancer Drug Screen. Data for the rad50EPP+ strain (AID 151);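 note: 0% = growth of vehicle-treated control cultures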; conditions: S. cerevisiae rad50 mutant strain, stronger effect = higher value
Method in brief: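 rad50EPP+ yeast treated with test compounds. Readout: growth vs vehicle control.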

[4] = NCI Yeast Anticancer Drug Screen. Data for the mgt1 strain (AID 153); conditions: S. cerevisiae mgt1 mutant growth inhibition, stronger effect = higher value
Method in brief: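 Growth inhibition relative to vehicle controls was scored for the mgt1 yeast strain after compound exposure.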

[5] = NCI Yeast Anticancer Drug Screen. Data for the rad50 strain (AID 155);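 note: 0% = growth of vehicle-only cultures of the same strain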; conditions: S. cerevisiae rad50 strain growth inhibition, stronger effect = higher value
Method in brief: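 Cells are treated with compound, grown, and their growth is then scored against vehicle-only cultures of the same repair-deficient yeast strain.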

[6] = NCI Yeast Anticancer Drug Screen. Data for the mec2-1 strain (AID 157); conditions: S. cerevisiae mec2-1 strain, stronger effect = higher value
Method in brief: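 Growth inhibition is read against vehicle-treated controls after compound exposure of the mec2-1 yeast strain, which is defective in DNA damage repair or cell cycle control.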

[7] = NCI Yeast Anticancer Drug Screen. Data for the rad14 strain (AID 159);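 note: 0% = growth of vehicle-treated control cultures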; conditions: S. cerevisiae rad14 strain growth inhibition, stronger effect = higher value
Method in brief: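 Readout: yeast growth inhibition, referenced to vehicle-only cultures. Strain bears a defined alteration in DNA damage repair.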

[8] = NCI Yeast Anticancer Drug Screen. Data for the sgs1 mgt1 strain (AID 161);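 note: 0% = growth of cultures given vehicle only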; conditions: S. cerevisiae sgs1 mgt1 strain, stronger effect = higher value
Method in brief: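 Yeast cells carrying a defined DNA-repair defect were exposed to test compounds. Growth inhibition was measured relative to vehicle-treated controls.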

[9] = NCI Yeast Anticancer Drug Screen. Data for the CLN2oe strain (AID 163);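 note: 0% = growth of vehicle-only control cultures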; conditions: S. cerevisiae CLN2oe strain, stronger effect = higher value
Method in brief: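 Compound-treated yeast; growth vs vehicle ctrl = % inhibition. Genetically altered strain (cell-cycle control).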

[10] = NCI Yeast Anticancer Drug Screen. Data for the cln2 rad14 strain (AID 165);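 note: 0% = growth equal to vehicle treated cultures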; conditions: S. cerevisiae cln2 rad14 strain, stronger effect = higher value
Method in brief: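 Growth inhibition, relative to vehicle-treated controls, is the read-out. The test organism is a yeast strain with defined genetic alterations, cln2 rad14.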

[11] = NCI Yeast Anticancer Drug Screen. Data for the bub3 strain (AID 167); conditions: S. cerevisiae bub3 mutant strain, stronger effect = higher value
Method in brief: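 Part of a panel of yeast mutants defective in DNA damage repair or cell cycle regulation. Each strain is grown with compound, and inhibition is calculated relative to solvent-treated cultures.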

[12] = NCI Yeast Anticancer Drug Screen. Data for the wt2 strain (AID 169);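 note: 0% = growth of vehicle-treated yeast cultures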; conditions: S. cerevisiae wt2 strain growth inhibition, stronger effect = higher value
Method in brief: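 Compound exposure of yeast; growth compared with vehicle controls; inhibition reported.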

[13] = NCI Yeast Anticancer Drug Screen. Data for the mlh1 strain (AID 171);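 note: 0% = growth of vehicle-treated control cultures of the same strain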; conditions: S. cerevisiae mlh1 strain growth inhibition, stronger effect = higher value
Method in brief: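 Compounds are applied to a genetically altered yeast strain, and its growth is compared with that of vehicle-treated cultures to give percent inhibition.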

[14] = NCI Yeast Anticancer Drug Screen. Data for the sgs1 strain (AID 173);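 note: 0% = growth of vehicle-only control cultures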; conditions: S. cerevisiae sgs1 mutant, stronger effect = higher value
Method in brief: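 Compounds applied to genetically altered yeast; growth compared with vehicle-treated cultures to give % inhibition.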

[15] = NCI Yeast Anticancer Drug Screen. Data for the mlh1 rad18 strain (AID 175); conditions: S. cerevisiae mlh1 rad18 strain growth inhibition, stronger effect = higher value
Method in brief: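 Cells of a genetically altered yeast strain, deficient in DNA damage repair, were treated with compound. Their growth was then compared with that of vehicle-treated cultures to give inhibition.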

[16] = NCI Yeast Anticancer Drug Screen. Data for the rad18 strain (AID 177); conditions: S. cerevisiae rad18 mutant growth inhibition, stronger effect = higher value
Method in brief: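 Compounds are applied to a repair-deficient yeast strain, and growth is compared with that of vehicle-treated cultures to give percent inhibition.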

[17] = at 5.0 µM (retest, dose inferred, filed as 0.5)
[18] = at 50.0 µM (retest, dose inferred, filed as 5.0)

Measured: growth inhibition

CO[C@@]12[C@H](COC(N)=O)C3=C(C(=O)C(C)=C(N)C3=O)N1C[C@@H]1N[C@@H]12
active: [1]; at 33.0 µM 83% | [1]; at 100.0 µM 92% | [3]; at 100.0 µM 83% | [4]; at 100.0 µM 79% | [5]; at 33.0 µM 76% | [5]; [18] 72% | [5]; at 100.0 µM 91% | [6]; at 33.0 µM 74% | [6]; [18] 80% | [6]; at 100.0 µM 91% | [7]; at 33.0 µM 76% | [7]; at 100.0 µM 89% | [9]; at 100.0 µM 85% | [12]; at 100.0 µM 86% | [13]; at 100.0 µM 84% | [14]; at 33.0 µM 71% | [14]; at 100.0 µM 90% | [15]; [17] 72% | [15]; [18] 92% | [15]; at 50.0 µM 71.7% | [16]; at 11.0 µM 84% | [16]; at 33.0 µM 93% | [16]; at 100.0 µM 94%
inactive: [1]; at 1.2 µM 7% | [1]; at 3.7 µM 19% | [1]; at 11.0 µM 55% | [2]; at 1.2 µM 1% | [2]; at 3.7 µM 2% | [2]; at 11.0 µM 9% | [2]; at 33.0 µM 30% | [2]; at 100.0 µM 62% | [3]; at 1.2 µM -4% | [3]; at 3.7 µM 5% | [3]; at 11.0 µM 25% | [3]; at 33.0 µM 63% | [4]; at 1.2 µM -2% | [4]; at 3.7 µM 2% | [4]; at 11.0 µM 11% | [4]; at 33.0 µM 33% | [5]; at 1.2 µM 1% | [5]; at 3.7 µM 14% | [5]; [17] 23% | [5]; at 11.0 µM 38% | [5]; at 50.0 µM 65.3% | [6]; at 1.2 µM 1% | [6]; at 3.7 µM 13% | [6]; [17] 25% | [6]; at 11.0 µM 29% | [6]; at 50.0 µM 63.9% | [7]; at 1.2 µM 6% | [7]; at 3.7 µM 17% | [7]; at 11.0 µM 39% | [8]; [17] 22% | [8]; [18] 68% | [8]; at 50.0 µM 50.8% | [9]; at 1.2 µM -3% | [9]; at 3.7 µM 0% | [9]; at 11.0 µM 7% | [9]; at 33.0 µM 38% | [10]; [17] 7% | [10]; [18] 57% | [10]; at 50.0 µM 48.8% | [11]; at 1.2 µM 1% | [11]; at 3.7 µM 3% | [11]; [17] 29% | [11]; at 11.0 µM 7% | [11]; at 33.0 µM 26% | [11]; [18] 49% | [11]; at 50.0 µM 25.4% | [11]; at 100.0 µM 67% | [12]; at 1.2 µM -1% | [12]; at 3.7 µM 4% | [12]; at 11.0 µM 15% | [12]; at 33.0 µM 51% | [13]; at 1.2 µM 1% | [13]; at 3.7 µM 7% | [13]; at 11.0 µM 21% | [13]; at 33.0 µM 55% | [14]; at 1.2 µM 3% | [14]; at 3.7 µM 11% | [14]; at 11.0 µM 36% | [16]; at 1.2 µM 20% | [16]; at 3.7 µM 60%

O=C(/C=N/O)Nc1cc(Cl)c(Cl)cc1Cl
inactive: [1]; at 1.2 µM -45% | [1]; at 3.7 µM -47% | [1]; at 11.0 µM -40% | [1]; at 33.0 µM -1% | [1]; at 100.0 µM 62% | [2]; at 1.2 µM -37% | [2]; at 3.7 µM -35% | [2]; at 11.0 µM -36% | [2]; at 33.0 µM -12% | [2]; at 100.0 µM 3% | [3]; at 1.2 µM -17% | [3]; at 3.7 µM 3% | [3]; at 11.0 µM 6% | [3]; at 33.0 µM 51% | [4]; at 1.2 µM -8% | [4]; at 3.7 µM -9% | [4]; at 11.0 µM 34% | [4]; at 33.0 µM 60% | [5]; at 1.2 µM -35% | [5]; at 3.7 µM -21% | [5]; [17] 45% | [5]; at 11.0 µM -33% | [5]; at 33.0 µM 10% | [5]; at 100.0 µM 63% | [6]; at 1.2 µM -34% | [6]; at 3.7 µM -22% | [6]; [17] 55% | [6]; at 11.0 µM -26% | [6]; at 33.0 µM -3% | [6]; at 50.0 µM 65% | [6]; at 100.0 µM 43% | [7]; at 1.2 µM -39% | [7]; at 3.7 µM -31% | [7]; at 11.0 µM -32% | [7]; at 33.0 µM 23% | [8]; [17] -12% | [9]; at 1.2 µM 6% | [9]; at 3.7 µM 18% | [9]; at 11.0 µM 1% | [9]; at 33.0 µM 18% | [9]; at 100.0 µM 63% | [10]; [17] 67% | [11]; at 1.2 µM -32% | [11]; at 3.7 µM -27% | [11]; [17] 17% | [11]; at 11.0 µM -21% | [11]; at 33.0 µM 8% | [11]; at 100.0 µM 57% | [12]; at 1.2 µM -56% | [12]; at 3.7 µM -58% | [12]; at 11.0 µM -38% | [12]; at 33.0 µM -1% | [12]; at 100.0 µM 37% | [13]; at 1.2 µM -34% | [13]; at 3.7 µM -26% | [13]; at 11.0 µM -9% | [13]; at 33.0 µM 37% | [14]; at 1.2 µM -55% | [14]; at 3.7 µM -31% | [14]; at 11.0 µM -36% | [14]; at 33.0 µM 28% | [14]; at 100.0 µM 67% | [15]; [17] 36% | [15]; at 50.0 µM 47.2% | [16]; at 1.2 µM -28% | [16]; at 3.7 µM -18% | [16]; at 11.0 µM -12% | [16]; at 33.0 µM 36%
active: [3]; at 100.0 µM 83% | [4]; at 100.0 µM 92% | [5]; [18] 98% | [5]; at 50.0 µM 79.2% | [6]; [18] 98% | [7]; at 100.0 µM 75% | [8]; [18] 84% | [10]; [18] 77% | [11]; [18] 89% | [13]; at 100.0 µM 79% | [15]; [18] 99% | [16]; at 100.0 µM 78%

Cc1cc(Cl)ccc1NC(=O)/C(Cl)=C1/Sc2ccccc2NC1=O
inactive: [1]; at 1.2 µM -3% | [1]; at 3.7 µM -3% | [1]; at 11.0 µM -2% | [1]; at 33.0 µM 0% | [1]; at 100.0 µM 27% | [2]; at 1.2 µM -1% | [2]; at 3.7 µM -3% | [2]; at 11.0 µM -4% | [2]; at 33.0 µM -41% | [2]; at 100.0 µM 3% | [3]; at 1.2 µM 1% | [3]; at 3.7 µM 4% | [3]; at 11.0 µM 7% | [3]; at 33.0 µM 8% | [3]; at 100.0 µM 2% | [4]; at 1.2 µM -2% | [4]; at 3.7 µM -1% | [4]; at 11.0 µM -3% | [4]; at 33.0 µM -5% | [4]; at 100.0 µM -2% | [5]; at 1.2 µM 2% | [5]; at 3.7 µM 24% | [5]; [17] 47% | [5]; at 11.0 µM 29% | [5]; at 33.0 µM 3% | [5]; at 100.0 µM 24% | [6]; at 1.2 µM -1% | [6]; at 3.7 µM -5%
active: [5]; [18] 82% | [5]; at 50.0 µM 72%
